This is part of a sample that, as a whole, favours compounds with a hit. Of some 83,000 tested, about 20% had one in any assay.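 Growth was measured after 48 h exposure to one concentration of compound in 96-well plates. Values under 10 count as active.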 Unmarked numbers belong to inactive results. The source made the active and inactive calls.

Test systems include HCT-15 colon; HT29 colon; SNB-75 CNS; SNB-19 CNS; U251 CNS; PC-3 prostate; SK-MEL-5 melanoma; UACC-62 melanoma; LOX IMVI melanoma; SK-MEL-28 melanoma.
Common to all, as to test: NCI-60 one-dose screen, 48 h (100 = growth as untreated, 0 = no growth, -100 = all killed)
Common to all, as to settings: 10 µM unless noted

For the compound `COc1cc(/C=C/C(=O)c2ccc(-n3cc(CN4CCN(c5cc6c(cc5F)c(=O)c(C(=O)O)cn6C5CC5)CC4)nn3)cc2)cc(OC)c1OC`, the growth was 90.6% in the assay on HCT-15 colon; 99.2% in the assay with HT29 colon; 85.7% in the assay on SNB-75 CNS; 76.7% with SNB-19 CNS; 68.4% with U251 CNS; 84.7% in the assay on PC-3 prostate. Also, the growth was 79.7% with SK-MEL-5 melanoma, 72.8% in the assay with UACC-62 melanoma, 55.7% in the assay with LOX IMVI melanoma and 92% in the assay with SK-MEL-28 melanoma.

As for `O=C(Nc1ncc(Cc2ccc(Cl)cc2)s1)c1ccc2c(c1)OCCO2`, the growth in the assay with HCT-15 colon was 8.98% (active); with HT29 colon, 7.68% (active); in the assay on SNB-75 CNS, 23%; with SNB-19 CNS it was 43.4%; with U251 CNS it was 17.6%; with PC-3 prostate, 30.3%. Moreover, the growth in the assay on SK-MEL-5 melanoma is -21.3% (active); in the assay with UACC-62 melanoma it was 45.8%; in the assay with LOX IMVI melanoma it was 31.3%; in the assay with SK-MEL-28 melanoma, 76.2%.

Regarding `COc1cc(C(=O)/C=C/c2c(-c3cccs3)nc3sc(C)cn23)cc(OC)c1OC`, the growth in the assay on HCT-15 colon was 10.4%; in the assay with HT29 colon, 3.69% (active); in the assay with SNB-75 CNS it was -15.6% (active); in the assay on SNB-19 CNS it was 15.5%; in the assay with U251 CNS, 5.96% (active); with PC-3 prostate it was 8.02% (active). Besides, the growth with SK-MEL-5 melanoma was -56.5% (active); in the assay with UACC-62 melanoma, -38.7% (active); in the assay with LOX IMVI melanoma it was 9.35% (active); with SK-MEL-28 melanoma it was 21.7%.

On to `C1=C2CCCC3=Cc4ccccc4OC23Oc2ccccc21`, for which the growth in the assay with HCT-15 colon is 20.1%; in the assay with HT29 colon it was 5.93% (active); in the assay with SNB-75 CNS, 23%; in the assay on SNB-19 CNS it was 27.4%; in the assay with U251 CNS it was 26.5%; in the assay with PC-3 prostate, 34.7%. Moreover, the growth with SK-MEL-5 melanoma was 20%; with UACC-62 melanoma, 14.5%; in the assay on LOX IMVI melanoma, 23%; with SK-MEL-28 melanoma, 54.2%.

On to `COc1cccc(/C=C/C(=O)/C=C(/C=C/c2cccc(OC)c2OC)OB(F)F)c1OC`, for which the growth with HCT-15 colon is 29.4%; with HT29 colon it was 49.2%; with SNB-75 CNS, 65.8%; in the assay with SNB-19 CNS it was 77.7%; with U251 CNS, 36.4%; in the assay on PC-3 prostate it was 57.9%. Also, the growth in the assay with SK-MEL-5 melanoma was 93.4%; with UACC-62 melanoma, 42.4%; in the assay with LOX IMVI melanoma it was 18.2%; with SK-MEL-28 melanoma it was 50.7%.

For the compound `Nc1nc(=O)n([C@H]2CC=C(CO)O2)cc1F`, the growth in the assay on HCT-15 colon was 101%; with HT29 colon, 91.9%; with SNB-75 CNS, 102%; with SNB-19 CNS, 96.3%; in the assay with U251 CNS, 95%; with PC-3 prostate, 92.1%. Besides, the growth was 100% in the assay with SK-MEL-5 melanoma, 92.4% in the assay on UACC-62 melanoma, 92.5% in the assay on LOX IMVI melanoma and 105% in the assay with SK-MEL-28 melanoma.

Turning to `C#CCOc1ccc(C2=NN(C)C3N=C(Cl)c4ncn(C)c4N23)cc1OCC#C` (stereo not given), the growth was 92.1% in the assay with HCT-15 colon; 103% in the assay on HT29 colon; 97.6% in the assay on SNB-75 CNS; 103% in the assay on SNB-19 CNS; 98.7% in the assay on U251 CNS; 91.1% in the assay with PC-3 prostate. Further, the growth in the assay with SK-MEL-5 melanoma is 86.1%; with UACC-62 melanoma, 84.3%; in the assay on LOX IMVI melanoma, 89.2%; with SK-MEL-28 melanoma it was 96.5%.

Regarding `CNC(=O)c1cc(Oc2cccc3nc(NC(=O)Nc4ccc(F)cc4F)ccc23)ccn1`, the growth was 18.1% in the assay on HCT-15 colon; 35.9% with HT29 colon; -64.4% (active) with SNB-75 CNS; 54.8% with SNB-19 CNS; 14.9% in the assay with U251 CNS; 38.5% in the assay with PC-3 prostate. The growth in the assay on SK-MEL-5 melanoma was 22.7%; with UACC-62 melanoma it was 52.5%; in the assay with LOX IMVI melanoma it was 19.8%; with SK-MEL-28 melanoma, 30.8%.

In the case of `Oc1ccc(Cc2ccc(O)c3ncccc23)c2cccnc12`, the growth with HCT-15 colon is 13.1%; with HT29 colon it was 57.6%; in the assay with SNB-75 CNS, 12.9%; with SNB-19 CNS it was 15.9%; in the assay on U251 CNS, 6.14% (active); in the assay on PC-3 prostate, 5.52% (active). Further, the growth is -47.3% (active) in the assay with SK-MEL-5 melanoma, 1.18% (active) in the assay on UACC-62 melanoma, 16.7% in the assay on LOX IMVI melanoma and 30.3% in the assay with SK-MEL-28 melanoma.

In the case of `CN(C)CC1C(=O)O[C@H]2[C@H]1CC/C(COC(=O)NCc1ccc(Cn3c(=O)sn(CCCI)c3=O)cc1)=C\CC[C@@]1(C)O[C@@H]21` (stereo not given in full), the growth with HCT-15 colon was 5.27% (active); with HT29 colon it was -80.4% (active); in the assay with SNB-75 CNS, 71.8%; in the assay on SNB-19 CNS, 89.9%; in the assay with U251 CNS it was 84.7%; with PC-3 prostate it was 66.5%. The growth with SK-MEL-5 melanoma was 64.2%; in the assay with UACC-62 melanoma it was 15.9%; in the assay on LOX IMVI melanoma it was -75.8% (active); in the assay with SK-MEL-28 melanoma it was -80.3% (active).

With `COc1ccc(C(=O)/C=C/c2ccc(Cl)cc2)cc1S(N)(=O)=O`, the growth was 26.3% in the assay with HCT-15 colon; 43.6% in the assay with HT29 colon; 82.5% in the assay with SNB-75 CNS; 14% in the assay with SNB-19 CNS; 32% in the assay with U251 CNS; -55.6% (active) with PC-3 prostate. Further, the growth in the assay with SK-MEL-5 melanoma is 85.7%; in the assay on UACC-62 melanoma, 46.4%; with LOX IMVI melanoma, 10.6%; with SK-MEL-28 melanoma it was 97.8%.

Regarding `O=C1/C(=C/c2cccc(Br)c2)COc2ccc(O)c(O)c21`, the growth with HCT-15 colon is -7.69% (active); in the assay on HT29 colon it was 2.91% (active); in the assay on SNB-75 CNS, 15.1%; in the assay on SNB-19 CNS it was 1.36% (active); in the assay with U251 CNS, -85.3% (active); in the assay on PC-3 prostate it was -35.1% (active). The growth in the assay with SK-MEL-5 melanoma is 23.3%; with UACC-62 melanoma, -72.2% (active); with LOX IMVI melanoma, -90.8% (active); in the assay on SK-MEL-28 melanoma, -17.2% (active).

On to `C[C@H]1c2ccccc2CN1CCCOc1cc2c(cc1OCC1CC1)C1(CCCC1)C(N)=N2`, for which the growth with HCT-15 colon was 2.62% (active); in the assay on HT29 colon it was 2.94% (active); with SNB-75 CNS, 74.9%; in the assay with SNB-19 CNS, 83.9%; with U251 CNS it was 48.7%; in the assay with PC-3 prostate, 44.6%. For the same compound, the growth is -84.6% (active) in the assay on SK-MEL-5 melanoma, 57.4% in the assay on UACC-62 melanoma, -70.2% (active) in the assay with LOX IMVI melanoma and -61% (active) in the assay on SK-MEL-28 melanoma.

Turning to `O=S(=O)(c1ccc(NCSc2nc3ccccc3s2)cc1)c1ccc(NCSc2nc3ccccc3s2)cc1`, the growth with HCT-15 colon is 106%; in the assay with HT29 colon, 87.8%; in the assay with SNB-75 CNS, 81.6%; in the assay on SNB-19 CNS, 95.9%; in the assay with U251 CNS it was 90.6%; in the assay with PC-3 prostate, 64.9%. Further, the growth in the assay with SK-MEL-5 melanoma was 97%; with UACC-62 melanoma, 83.5%; in the assay with LOX IMVI melanoma, 91.1%; with SK-MEL-28 melanoma, 110%.

Take `CCOC(=O)c1c(C)n2c(=O)cc(C)c3c(OC(C)=O)c(OC(C)=O)cc1c32`: the growth was 41.2% in the assay with HCT-15 colon; 102% in the assay on HT29 colon; 74.1% in the assay on SNB-75 CNS; 72% with SNB-19 CNS; 50.9% in the assay with U251 CNS; 59.2% in the assay on PC-3 prostate. Moreover, the growth was 50.3% in the assay with SK-MEL-5 melanoma, 76.2% in the assay on UACC-62 melanoma, 42.4% in the assay with LOX IMVI melanoma and 64.7% with SK-MEL-28 melanoma.

Turning to `COc1cc2c(c(OC)c1OC)C(=O)CC(c1cccc(C(=O)Nc3ccc(Br)cc3)c1)O2` (stereo not given), the growth with HCT-15 colon is 57.9%; with HT29 colon it was 75%; with SNB-75 CNS, 51.1%; with SNB-19 CNS, 80.2%; with U251 CNS, 83.4%; in the assay with PC-3 prostate, 5.38% (active). Also, the growth in the assay with SK-MEL-5 melanoma is 22.3%; with UACC-62 melanoma it was 40.9%; in the assay with LOX IMVI melanoma it was 57.9%; in the assay with SK-MEL-28 melanoma, 74.5%.

As to `CC(C)c1nc(N(C)S(C)(=O)=O)nc(-c2ccc(F)cc2)c1/C=C/C(=O)C[C@@H](O)CC(=O)O`, the growth is 108% in the assay with HCT-15 colon; 85.6% in the assay on HT29 colon; 91.4% in the assay on SNB-75 CNS; 105% in the assay with SNB-19 CNS; 105% in the assay with U251 CNS; 97.6% in the assay with PC-3 prostate. Also, the growth was 105% in the assay with SK-MEL-5 melanoma, 99.5% in the assay on UACC-62 melanoma, 101% in the assay with LOX IMVI melanoma and 112% in the assay on SK-MEL-28 melanoma.

On to `CCN1C(=O)N(CC)C2C1NN=c1s/c(=C\c3ccccc3)c(=O)n12` (stereo not given), for which the growth is 11% in the assay with HCT-15 colon; 3.09% (active) in the assay with HT29 colon; 20.8% in the assay with SNB-75 CNS; 27.1% in the assay with SNB-19 CNS; 8.08% (active) in the assay with U251 CNS; 23.9% in the assay on PC-3 prostate. In addition, the growth in the assay with SK-MEL-5 melanoma was -9.58% (active); in the assay on UACC-62 melanoma, 24.3%; in the assay with LOX IMVI melanoma, 15.9%; with SK-MEL-28 melanoma it was 60.6%.

`COC1CC(O)C2=C(CC3C(/C(C)=C\CC=C(C)C)CCC3(C)O2)C1=O` (stereo not given): the growth in the assay with HCT-15 colon is 110%; in the assay with HT29 colon it was 99.4%; in the assay with SNB-75 CNS, 107%; in the assay with SNB-19 CNS, 103%; in the assay on U251 CNS, 99%; in the assay with PC-3 prostate, 93.6%. Also, the growth in the assay with SK-MEL-5 melanoma was 99.2%; with UACC-62 melanoma it was 94.9%; in the assay on LOX IMVI melanoma, 106%; with SK-MEL-28 melanoma, 119%.

Consider `CCCCCCCC/C=C\CCCCCCCCOc1ccc(CC(=O)NCC[N+]2(C)CCCC2)cc1`, for which the growth in the assay with HCT-15 colon was 84.8%; with HT29 colon it was 18.4%; in the assay on SNB-75 CNS, 43.4%; with SNB-19 CNS, 38%; with U251 CNS, 15.1%; in the assay on PC-3 prostate it was 9.45% (active). Moreover, the growth in the assay with SK-MEL-5 melanoma is 79.5%; in the assay on UACC-62 melanoma, 50.3%; with LOX IMVI melanoma, 72.8%; in the assay with SK-MEL-28 melanoma, 95.9%.
